Test results reported in PubChem BioAssay (EPA / NIEHS).
Results filed as inconclusive are left out. Active and inactive are the calls of the source. The calls were made as follows, unless noted: active = hit-call score of the fitted dose curve at least 0.9, where 1 is the maximum; inactive = score below 0.9.

Key:
[1] = ACEA_ER_80hr: ACEA Biosciences xCELLigence Real-Time Cell Analysis on Estrogen Receptor Agonism for Proliferation (AID 2282667; active = hit-call score of the fitted dose curve at least 0.9, where 1 is the maximum); settings: T47D proliferation, impedance (xCELLigence), 80 h
Outline: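 Cell-growth kinetics were measured by impedance in T47D cells treated continuously with compound (top 100 uM final, 1:4 steps, 8 points). Activity at 80 h was scored as signal gain over the DMSO baseline.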

[2] = ATG_CRE_CIS: Attagene CIS-FACTORIAL HepG2 Assay for human cAMP Responsive Element (CRE) binding protein 3 (AID 2282926); settings: HepG2 CRE cis-reporter, Attagene multiplexed mRNA; actives raise or lower the signal
Outline: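 Cells carrying cis-regulated reporter constructs respond through their own endogenous factors. After 24 h treatment, RNA is reverse-transcribed, amplified, labelled and sized by capillary electrophoresis; up- and down-regulation are both scored against vehicle.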

[3] = target: CCAAT/enhancer-binding protein beta (Homo sapiens) (UniProt P17676); assay: ATG_C_EBP_CIS: Attagene CIS-FACTORIAL HepG2 Assay for human CCAAT/Enhancer Binding Protein (C/EBP) beta (AID 2282927); settings: HepG2 Attagene cis-factorial transcription factor reporter; actives raise or lower the signal
Outline: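 Transiently transfected HepG2 (MRTU library, endogenous TF-driven promoters); 24 h dosing; total RNA → oligo(dT) RT → PCR → 6-FAM primer extension → HpaI digest → CE; fit bidirectionally vs DMSO.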

[4] = ATG_CMV_CIS: Attagene CIS-FACTORIAL HepG2 Assay for human CMV (Internal Marker) (AID 2282928); settings: HepG2 CMV promoter reporter, transcription factor profiling; actives raise or lower the signal;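 also: endpoint acts as a background internal control marker rather than a target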
Outline: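 Bidirectional fits against DMSO are applied to reporter mRNA, read by RT-PCR with capillary electrophoresis, from HepG2 cells exposed 24 h. The endpoint serves as an internal CMV background marker within the cis-factorial reporter panel.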

[5] = ATG_DR4_LXR_CIS: Attagene CIS-FACTORIAL HepG2 Assay for human Liver X Receptor (LXR), DR4 submotif (AID 2282929); settings: HepG2 Attagene DR4 cis-reporter, mRNA transcription; actives raise or lower the signal
Outline: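 Endogenous factor activity at a DR4 cis-element is read as reporter mRNA in transiently transfected HepG2 cells. Exposure lasts 24 h; transcripts are amplified, fluorescently labelled and sized by capillary electrophoresis, with DMSO as baseline.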

[6] = ATG_AP_1_CIS: Attagene CIS-FACTORIAL HepG2 Assay for human Activator Protein 1 (AP-1) (AID 2282931); settings: HepG2 Attagene cis-factorial AP-1 reporter mRNA; actives raise or lower the signal
Outline: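 Fluorescence of labelled PCR fragments separated by capillary electrophoresis gives reporter mRNA levels. HepG2 with transfected cis-regulated reporter units, 24 h exposure; DMSO serves as baseline for bidirectional curve fits.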

[7] = ATG_AP_2_CIS: Attagene CIS-FACTORIAL HepG2 Assay for human Activator Protein 2 (AP-2) (AID 2282932); settings: HepG2 AP-2 cis-reporter, Attagene transcription factor profiling; actives raise or lower the signal
Outline: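 Read-out: fluorescent reporter mRNA via RT-PCR and capillary electrophoresis, 24 h post-dose in transiently transfected HepG2. Endogenous factors drive cis-promoter reporters; gain or loss of signal fitted bidirectionally against DMSO.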

[8] = ATG_BRE_CIS: Attagene CIS-FACTORIAL HepG2 Assay for human Bone Morphogenetic Protein (BMP) Response Element (BRE) (AID 2282933); settings: HepG2 BMP response element reporter, Attagene transcription factor profiling; actives raise or lower the signal
Outline: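 Fluorescence-labelled reporter cDNA fragments, separated by capillary electrophoresis, gave the signal for this component of a 52-readout multiplex. HepG2 cells were transfected, exposed to chemicals for 24 h, and compared with DMSO using bidirectional fitting.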

[9] = target: Retinoic acid receptor alpha (Homo sapiens) (UniProt P10276); assay: ATG_DR5_RAR_CIS: Attagene CIS-FACTORIAL HepG2 Assay for human Retinoic Acid Receptor Alpha (RARE), DR5 submotif (AID 2282934); settings: HepG2 Attagene cis-factorial RARE DR5 reporter, mRNA; actives raise or lower the signal
Outline: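 Read-out: DR5-driven reporter transcript measured by RT-PCR, 6-FAM primer extension, HpaI digest and capillary electrophoresis. Human HepG2 liver cells carry transiently transfected cis-element reporter constructs; dosing lasts 24 h. Gain or loss of signal fitted against DMSO baseline.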

[10] = target: Transcription factor E2F1 (Homo sapiens) (UniProt Q01094); assay: ATG_E2F_CIS: Attagene CIS-FACTORIAL HepG2 Assay for human E2F Transcription Factor 1 (AID 2282935); settings: HepG2 Attagene cis-reporter, E2F reporter RNA transcripts; actives raise or lower the signal
Outline: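 Transient MRTU transfection of HepG2; 24 h compound exposure; RNA → oligo(dT) RT → PCR → FAM label → HpaI cut → CE fluorescence. Gain/loss of signal fit against DMSO.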

[11] = ATG_E_Box_CIS: Attagene CIS-FACTORIAL HepG2 Assay for human Enhancer Box (E-box) (AID 2282936); settings: HepG2 E-box cis-reporter transcription, actives raise or lower the signal
Outline: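 Transiently transfected HepG2, endogenous TF-driven reporters, 24 h dosing. Readout: RT-PCR plus capillary electrophoresis of fluorescent reporter fragments. Gain or loss of signal fitted bidirectionally against DMSO baseline.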

[12] = ATG_M_61_CIS: Attagene CIS-FACTORIAL HepG2 Assay for M61 Transcription Factor (Internal Marker) (AID 2282937); settings: HepG2 Attagene CIS-FACTORIAL M61 internal marker reporter; actives raise or lower the signal
Outline: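 This endpoint serves as an internal background control within a multiplexed HepG2 cis-reporter panel. Cells are exposed for 24 h; reporter mRNA is amplified, fluorescently labelled and sized by capillary electrophoresis, with DMSO as negative control.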

[13] = ATG_EGR_CIS: Attagene CIS-FACTORIAL HepG2 Assay for human Early Growth Response 1 (EGR1) (AID 2282938); settings: HepG2 Attagene CIS-FACTORIAL EGR reporter mRNA; actives raise or lower the signal
Outline: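 HepG2, transient MRTU transfection (cis promoters), 24 h compound. RNA → RT (oligo-dT) → PCR → 6-FAM labelling → HpaI cut → CE fluorescence. Bidirectional fit, DMSO baseline.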

[14] = ATG_M_19_CIS: Attagene CIS-FACTORIAL HepG2 Assay for M19 Transcription Factor (Internal Marker) (AID 2282939); settings: HepG2 Attagene CIS-FACTORIAL M19 internal marker reporter; actives raise or lower the signal
Outline: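 HepG2, MRTU transient transfection, 24 h dosing. Total RNA → RT-PCR → 6-FAM primer extension → HpaI digest → CE fluorescence. Bidirectional curve fit, DMSO negative control.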

[15] = ATG_ERE_CIS: Attagene CIS-FACTORIAL HepG2 Assay for Estrogen Response Element (ERE) (AID 2282940); settings: HepG2 ERE cis-reporter, Attagene RNA transcript; actives raise or lower the signal
Outline: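 After a 24 h chemical treatment, RNA from reporter-transfected HepG2 cells is reverse-transcribed, PCR-amplified and fluorescently labelled. Fragments separated by capillary electrophoresis give reporter signal; DMSO serves as negative control.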

[16] = ATG_Ets_CIS: Attagene CIS-FACTORIAL HepG2 Assay for human Erythroblast Transformation Specific (ETS) (AID 2282941); settings: HepG2 ETS cis-reporter transcription, actives raise or lower the signal
Outline: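 Endogenous transcription factor activity read as reporter mRNA via RT-PCR and capillary electrophoresis, with gain or loss fitted bidirectionally against DMSO. Human HepG2 liver cells, transiently transfected CIS reporter constructs, 24 h exposure.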

[17] = ATG_FoxO_CIS: Attagene CIS-FACTORIAL HepG2 Assay for human Forkhead box O (FoxO) (AID 2282943); settings: HepG2 Attagene cis-reporter, FoxO element, mRNA; actives raise or lower the signal
Outline: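 Read-out: fluorescence of 6-FAM-labelled reporter cDNA fragments resolved by capillary electrophoresis. Transiently transfected HepG2 cells were dosed for 24 h; activity fitted in both directions relative to DMSO controls.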

[18] = ATG_GATA_CIS: Attagene CIS-FACTORIAL HepG2 Assay for human GATA Binding Protein (AID 2282944); settings: HepG2 GATA cis-element reporter, Attagene multiplex mRNA; actives raise or lower the signal
Outline: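 Cells: HepG2, transiently transfected with cis-regulated reporter transcription units. Exposure: 24 h. Detection: RT-PCR plus capillary electrophoresis of FAM-labeled fragments. Analysis: bidirectional, DMSO as baseline.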

[19] = target: Hepatocyte nuclear factor 3-beta (Homo sapiens) (UniProt Q9Y261); assay: ATG_FoxA2_CIS: Attagene CIS-FACTORIAL HepG2 Assay for human Forkhead box A2 (FOXA2) (AID 2282942); settings: HepG2 cis-reporter transcription factor activity, 24 h; actives raise or lower the signal
Outline: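 Cells: HepG2, transient multiplex reporter transfection. Exposure 24 h. Detection: reporter-specific RT-PCR, fluorescent labelling, restriction digest, capillary electrophoresis. Analysis: bidirectional curve fit, DMSO as negative control.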

[20] = target: Aryl hydrocarbon receptor (Homo sapiens) (UniProt P35869); assay: ATG_Ahr_CIS: Attagene CIS-FACTORIAL HepG2 Assay for human Aryl Hydrocarbon Receptor (Ahr) (AID 2282930); settings: HepG2 AhR cis-factorial reporter transcription; actives raise or lower the signal
Outline: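 Read-out: reporter mRNA quantified by RT-PCR with fluorescent primer extension and capillary electrophoresis. Human HepG2 liver cells carried transfected cis-promoter reporter units and were exposed to chemical for 24 h; gain or loss fitted relative to DMSO.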

Measured: AC50

Chain of Aryl hydrocarbon receptor (Homo sapiens) (P35869 whole entry, looked up): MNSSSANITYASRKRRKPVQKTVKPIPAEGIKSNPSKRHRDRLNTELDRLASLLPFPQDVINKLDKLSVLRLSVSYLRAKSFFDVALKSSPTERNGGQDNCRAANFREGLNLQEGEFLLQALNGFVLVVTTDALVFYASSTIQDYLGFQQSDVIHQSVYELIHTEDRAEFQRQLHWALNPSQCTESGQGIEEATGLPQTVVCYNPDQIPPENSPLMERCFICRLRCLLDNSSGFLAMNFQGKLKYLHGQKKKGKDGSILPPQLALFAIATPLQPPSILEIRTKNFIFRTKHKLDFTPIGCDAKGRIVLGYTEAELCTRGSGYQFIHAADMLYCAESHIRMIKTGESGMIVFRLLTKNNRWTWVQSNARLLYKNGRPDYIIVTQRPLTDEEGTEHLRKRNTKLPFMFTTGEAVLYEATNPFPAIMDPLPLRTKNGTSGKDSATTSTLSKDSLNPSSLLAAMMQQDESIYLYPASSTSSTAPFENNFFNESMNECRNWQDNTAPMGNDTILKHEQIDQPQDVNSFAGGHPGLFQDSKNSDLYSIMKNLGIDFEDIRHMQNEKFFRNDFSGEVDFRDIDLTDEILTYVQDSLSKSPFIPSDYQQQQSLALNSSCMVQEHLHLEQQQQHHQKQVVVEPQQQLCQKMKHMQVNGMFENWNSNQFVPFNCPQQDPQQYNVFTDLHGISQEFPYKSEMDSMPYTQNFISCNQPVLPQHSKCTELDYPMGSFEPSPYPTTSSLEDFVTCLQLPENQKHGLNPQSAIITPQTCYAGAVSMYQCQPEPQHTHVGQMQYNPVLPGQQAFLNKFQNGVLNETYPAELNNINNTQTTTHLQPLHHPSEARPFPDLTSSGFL
Chain of Transcription factor E2F1 (Homo sapiens) (Q01094 whole entry, looked up): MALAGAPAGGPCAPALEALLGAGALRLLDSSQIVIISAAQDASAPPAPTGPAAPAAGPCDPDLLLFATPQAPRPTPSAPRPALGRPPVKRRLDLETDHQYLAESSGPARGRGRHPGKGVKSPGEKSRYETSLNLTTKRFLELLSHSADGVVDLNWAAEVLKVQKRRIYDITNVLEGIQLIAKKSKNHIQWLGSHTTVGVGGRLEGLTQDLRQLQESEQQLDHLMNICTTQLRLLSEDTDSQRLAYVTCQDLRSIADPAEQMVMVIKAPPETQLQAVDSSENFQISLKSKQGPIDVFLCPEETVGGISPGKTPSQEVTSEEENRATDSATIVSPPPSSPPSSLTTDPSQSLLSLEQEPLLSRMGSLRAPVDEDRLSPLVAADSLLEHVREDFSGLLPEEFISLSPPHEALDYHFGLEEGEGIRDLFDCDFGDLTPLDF
Chain of Hepatocyte nuclear factor 3-beta (Homo sapiens) (Q9Y261 whole entry, looked up): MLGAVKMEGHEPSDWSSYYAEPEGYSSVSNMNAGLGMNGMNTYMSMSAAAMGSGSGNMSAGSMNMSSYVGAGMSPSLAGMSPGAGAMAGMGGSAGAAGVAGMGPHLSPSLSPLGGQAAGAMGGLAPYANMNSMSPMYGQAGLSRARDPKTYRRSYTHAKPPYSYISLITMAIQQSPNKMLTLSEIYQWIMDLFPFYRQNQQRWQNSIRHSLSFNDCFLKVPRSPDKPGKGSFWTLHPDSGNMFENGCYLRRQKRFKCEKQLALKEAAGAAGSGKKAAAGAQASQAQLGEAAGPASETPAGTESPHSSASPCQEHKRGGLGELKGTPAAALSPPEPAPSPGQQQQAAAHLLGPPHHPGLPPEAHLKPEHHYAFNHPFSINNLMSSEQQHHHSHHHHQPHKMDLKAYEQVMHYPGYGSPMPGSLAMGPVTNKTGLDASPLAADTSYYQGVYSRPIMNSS
Chain of Retinoic acid receptor alpha (Homo sapiens) (P10276 whole entry, looked up): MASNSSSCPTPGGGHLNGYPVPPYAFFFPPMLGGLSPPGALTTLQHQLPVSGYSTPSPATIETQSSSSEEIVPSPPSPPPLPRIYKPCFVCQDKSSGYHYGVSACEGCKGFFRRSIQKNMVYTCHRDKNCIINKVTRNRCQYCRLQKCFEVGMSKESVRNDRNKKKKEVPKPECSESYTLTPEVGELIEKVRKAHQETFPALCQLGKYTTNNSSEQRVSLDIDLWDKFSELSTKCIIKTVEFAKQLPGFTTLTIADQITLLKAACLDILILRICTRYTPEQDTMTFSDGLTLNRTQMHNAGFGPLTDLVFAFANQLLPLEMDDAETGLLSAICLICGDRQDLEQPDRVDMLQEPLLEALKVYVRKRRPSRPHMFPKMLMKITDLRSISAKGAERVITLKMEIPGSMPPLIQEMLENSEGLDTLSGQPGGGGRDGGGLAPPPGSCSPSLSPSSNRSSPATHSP
Chain of CCAAT/enhancer-binding protein beta (Homo sapiens) (P17676 whole entry, looked up): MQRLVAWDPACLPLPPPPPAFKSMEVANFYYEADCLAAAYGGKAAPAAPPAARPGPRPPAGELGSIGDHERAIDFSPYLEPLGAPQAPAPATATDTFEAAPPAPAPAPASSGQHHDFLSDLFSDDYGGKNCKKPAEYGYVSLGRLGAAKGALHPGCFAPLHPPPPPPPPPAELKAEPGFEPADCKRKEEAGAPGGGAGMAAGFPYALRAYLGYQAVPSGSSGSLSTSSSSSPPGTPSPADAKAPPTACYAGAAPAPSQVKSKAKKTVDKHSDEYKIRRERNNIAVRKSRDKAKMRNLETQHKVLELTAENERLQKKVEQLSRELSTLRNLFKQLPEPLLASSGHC

C=CC(=O)OCCC(F)(F)C(F)(F)C(F)(F)C(F)(F)F
active: [1] 17.1 µM | [5] 94 µM | [6] 213 µM | [8] 101 µM
not listed: [19] | [20]
inactive: all other assays above

O=C(c1ccccc1)c1ccc(Cl)cc1
active: [15] 44.4 µM
not listed: [20]
inactive: all other assays above

OCCCCl
not listed: [11]
inactive: all other assays above

OCC(O)CC(F)(F)C(F)(F)C(F)(F)C(F)(F)C(F)(F)C(F)(F)C(F)(F)C(F)(F)F (stereo not given)
active: [16] 9.97 µM
not listed: [11] | [15]
inactive: all other assays above

CCN(CC)c1ccc(C=O)cc1
active: [1] 0.0998 µM | [14] 25.8 µM | [16] 26 µM
not listed: [11] | [20]
inactive: all other assays above

OCC(F)(F)C(F)(F)C(F)(F)CO
not listed: [5]
inactive: all other assays above

NC(=O)C(F)(F)C(F)(F)C(F)(F)F
not listed: [5]
inactive: all other assays above
